The text below walks through data of the supplement of paper PMC10338343.

± gives the standard deviation. The full ranking holds about 8,200 sequences; the median of “pre-steady-state target cleavage rate” is about 0.024, and the highest 2% start at about 1.3. Shown is part of a subset that was picked to be rich in the highest values.

In the test the test system is MIWI (PIWIL1) piRISC loaded with L1MC piRNA (30 nt). Nature of the test: pre-steady-state target cleavage rate (min^-1); MIWI and MILI are mouse PIWI proteins and EfPiwi is from a freshwater sponge; tags in brackets are library labels; higher = faster piRNA-guided slicing of the target. To be noted: guide: L1MC piRNA 5'p-UAACUAAAUACUAUGCAAGCUGUAGGUCCU
The procedure: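 Cleave-'n-Seq: a library of target RNAs (target site embedded in constant flanks, ACAGCATTCCGCGTTAGTGATATCCG... 5' flank; DNA-blocked outside the site) at 0.1 nM was incubated with 1 nM active mouse MILI or MIWI piRISC (synthetic 5'-monophosphorylated piRNA guide) with or without 500 nM mouse GTSF1 at 33 °C for 1 min to 16 h. Uncleaved targets were sequenced and normalised to non-target controls, and the pooled three trials were fitted to a burst-and-steady-state model to give the pre-steady-state cleavage rate (min^-1; k3 is constrained to at most 1e-4). Sequence is the target site only; target names encode pairing extent (gX:gY) and contiguous / 1-mismatch / 2-mismatch / bulge geometry. Fits with R² ≤ 0 are excluded.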

Setting [1] is: auxiliary factor: 500 nM mouse GTSF1.
Setting [2] is: auxiliary factor: none (no GTSF1).

Regarding UCCUGGUUCAGCUAGCAUAGUAUUUAGUUA, the “pre-steady-state target cleavage rate” value under setting [1] was 0.872 ± 0.045 and the “pre-steady-state target cleavage rate” value under setting [2] worked out at 0.0169 ± 0.004.
As to AGGACCUUCAGCUUGCUUAGUAUUUAGUUA, the “pre-steady-state target cleavage rate” value by setting is: under setting [1], 1.44 ± 0.055; under setting [2], 0.0546 ± 0.01.
The matching figures for UCGACCUUCUGCUUGCAUAGUAUUUAGUUA: 1.45 ± 0.048 and 0.0653 ± 0.011.
Turning to UCCUGGAUGUGCUUGCAUAGUAUUUAGAUA, the “pre-steady-state target cleavage rate” value under setting [1] was 0.118 ± 0.023 and the “pre-steady-state target cleavage rate” value under setting [2] was found to be 0.0188 ± 0.0067.
On to AGGACGUACAGCUUGCAUAGUAUUUAGUUA, for which the “pre-steady-state target cleavage rate” value runs as follows: under setting [1], 1.19 ± 0.048; under setting [2], 0.0866 ± 0.014.
Regarding AGGACCUACAGCUUGCAUUGUAUAUAGUUA, the “pre-steady-state target cleavage rate” value under setting [1] was 0.395 ± 0.031 and the “pre-steady-state target cleavage rate” value under setting [2] turned out to be 0.0219 ± 0.0046.
Regarding UCCUGGAUCAGCUUGCAUACUAAUUAGUUA, the “pre-steady-state target cleavage rate” value by setting is: under setting [1], 0.0563 ± 0.0091; under setting [2], 0.00771 ± 0.0023.
In the case of UCCUGGUACACCUUGCAUAGUAUAUAGUUA, the “pre-steady-state target cleavage rate” value worked out at 0.555 ± 0.09 under setting [1] and 0.00685 ± 0.0027 under setting [2].
Take UGGACCUACAGCUUGCAUAGUAUUUAGUGA: the “pre-steady-state target cleavage rate” value runs as follows: under setting [1], 1.12 ± 0.064; under setting [2], 0.0575 ± 0.011.
UCCUCCUACAGCGUGCAUAGUAUUUAGUUA: the “pre-steady-state target cleavage rate” value amounted to 1.4 ± 0.042 under setting [1] and 0.0379 ± 0.0072 under setting [2].
For the sequence UCCUCCAACAGCUUGCUUAGUAUUUAGUUA, the “pre-steady-state target cleavage rate” value was found to be 1.28 ± 0.054 under setting [1] and 0.0363 ± 0.0081 under setting [2].
As to AGGACCUACAGCUUGUAUAGUAUUUAGUUA, the “pre-steady-state target cleavage rate” value was found to be 1.6 ± 0.061 under setting [1] and 0.0803 ± 0.015 under setting [2].
In the case of UCCUGCAACAGCUUGCAUUGUAUUUAGUUA, the “pre-steady-state target cleavage rate” value is, setting by setting: under setting [1], 0.964 ± 0.068; under setting [2], 0.0397 ± 0.01.
In the case of UCCUGCUAACAGCUUGCAUAGUAUUUAGUUA, the “pre-steady-state target cleavage rate” value worked out at 0.617 ± 0.052 under setting [1] and 0.0487 ± 0.0083 under setting [2].
With AGGACCUACAGCUGGCAUAGUAUUUAGUUA, the “pre-steady-state target cleavage rate” value was found to be 1.29 ± 0.057 under setting [1] and 0.0579 ± 0.011 under setting [2].
Turning to UCCUGGAUCAGCUUGCAUAGUCUUUAGUUA, the “pre-steady-state target cleavage rate” value is, setting by setting: under setting [1], 0.841 ± 0.035; under setting [2], 0.0552 ± 0.012.
With UCGACCUAGCAGCUUGCAUAGUAUUUAGUUA, the “pre-steady-state target cleavage rate” value under setting [1] is 1.34 ± 0.058 and the “pre-steady-state target cleavage rate” value under setting [2] was determined as 0.0726 ± 0.016.
As for UCCUGGAACAGCUUGCAUAGUAUUUUAGUUA, the “pre-steady-state target cleavage rate” value under setting [1] came to 0.875 ± 0.046 and the “pre-steady-state target cleavage rate” value under setting [2] was found to be 0.0159 ± 0.003.
Turning to UCCUCGUACAGCUUGCAUAGUAUUUAGUUA, the “pre-steady-state target cleavage rate” value under setting [1] came to 1.46 ± 0.043 and the “pre-steady-state target cleavage rate” value under setting [2] is 0.0602 ± 0.01.
Take AGCUGCUACAGCUUGCAUAGUAUUUAGUAA: the “pre-steady-state target cleavage rate” value was 0.977 ± 0.11 under setting [1] and 0.0202 ± 0.0038 under setting [2].
As for UGGACCUACUGCUUGCAUAGUAUUUAGUUA, the “pre-steady-state target cleavage rate” value by setting is: under setting [1], 1.46 ± 0.073; under setting [2], 0.0611 ± 0.0097.
Regarding UGGACGUACAGCUUGCAUAGUAUUUAGUUA, the “pre-steady-state target cleavage rate” value runs as follows: under setting [1], 1.26 ± 0.051; under setting [2], 0.0691 ± 0.012.
For the sequence UCGACCUACAGCUCGCAUAGUAUUUAGUUA, the “pre-steady-state target cleavage rate” value came out at 1.55 ± 0.04 under setting [1] and 0.0682 ± 0.013 under setting [2].
Take UCCACCUACAGCUCGCAUAGUAUUUAGUUA: the “pre-steady-state target cleavage rate” value is, setting by setting: under setting [1], 1.11 ± 0.043; under setting [2], 0.0579 ± 0.012.
The matching figures for UCCUCCUACAGCUUGAUAGUAUUUAGUUA: 0.824 ± 0.05 and 0.00583 ± 0.0021.
In the same order, the values of UGGACCUACAGCUCUGCAUAGUAUUUAGUUA are 1.56 ± 0.11 and 0.0566 ± 0.014.
As for UCCUGGUACACCUUGCAUAGUAAUUAGUUA, the “pre-steady-state target cleavage rate” value by setting is: under setting [1], 0.546 ± 0.1; under setting [2], 0.00728 ± 0.0025.
For the sequence AGGACCAACAGCUUGCAAAGUAUUUAGUUA, the “pre-steady-state target cleavage rate” value came to 1.18 ± 0.038 under setting [1] and 0.0503 ± 0.01 under setting [2].
With UCGUACCUACAGCUUGCAUAGUAUUUAGUUA, the “pre-steady-state target cleavage rate” value came out at 0.909 ± 0.034 under setting [1] and 0.0778 ± 0.016 under setting [2].
For UCCACCUACAGCUUGCUUAGAAUUUAGUUA, the “pre-steady-state target cleavage rate” value came to 0.2 ± 0.025 under setting [1] and 0.00583 ± 0.0018 under setting [2].
As to UCCUGGAACAGCUUGCAUAGUACUUUAGUUA, the “pre-steady-state target cleavage rate” value is, setting by setting: under setting [1], 0.472 ± 0.036; under setting [2], 0.00827 ± 0.0032.
On to AGGACCUACAGCUUGCAUAGUAUUAUCUAA, for which, under setting [1], the “pre-steady-state target cleavage rate” value came out at 0.404 ± 0.066.
With UCGACGUACACCUUGCAUAGUAUUUAGUUA, the “pre-steady-state target cleavage rate” value is 1.23 ± 0.026 under setting [1] and 0.0575 ± 0.0089 under setting [2].
For UCCUGGAUGUGCUUGCAUGGUAUUUAGUUA, the “pre-steady-state target cleavage rate” value reads like this: under setting [1], 0.209 ± 0.02; under setting [2], 0.0348 ± 0.0072.
The matching figures for AGGACGUACAGCUUGCAAAGUAUUUAGUUA: 1.11 ± 0.057 and 0.0396 ± 0.0083.
UCCUCGUACAGCUUGCAUAGUAUUUAGUAA: the “pre-steady-state target cleavage rate” value runs as follows: under setting [1], 0.903 ± 0.048; under setting [2], 0.0263 ± 0.0049.
The matching figures for UCGACCUACAGGUUGCAUACUAUUUAGUUA: 0.273 ± 0.018 and 0.0207 ± 0.004.
